NS1 inh = qHTS Assay for Inhibitors of Influenza NS1 Protein Function; Potency, µM (highest dose often 46.1 µM), for the others: top-dose activity, positive = more growth; 270,000 tested, 0.4% active; AID 2326, 2010; calls by dose curve; further: potency means the concentration at half of the fitted maximal effect; actives are rising curves; nearly all actives have a fitted effect of over 50% in size
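Growth recovery, yeast-based: influenza A NS1 expressed in S. cerevisiae causes slow growth, and suppressors are detected by OD600. The parent strain without NS1 is used as positive control.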
Pf growth 48h = Primary qHTS for delayed death inhibitors of the malarial parasite plastid, 48 hour incubation; P. falciparum luciferase growth in erythrocytes, 48 h; Potency, µM (highest dose often 28.7 µM), for inactives: top-dose activity change, negative = inhibition, actives largely listed as inhibitors; 310,000 tested, 5.9% active; further: potency means the concentration at half of the fitted maximal effect; on the % scale 0 is the no-effect control and ±100 the full control effect
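A one-generation exposure of luciferase-tagged malaria parasites in RPMI 1640/Albumax erythrocyte culture, 37 C and 5% CO2. Inhibition is inferred from decreased luminescence after adding detection reagent.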
FBPA Giardia inh = qHTS Assay for Inhibitors of Fructose-1,6-bisphosphate Aldolase from Giardia Lamblia; 290,000 tested, 0.71% active; A8B2U2; purified Giardia FBPA; AID 2451, 2010; Potency, µM (highest dose often 59.6 µM), for the others: at the highest dose activity, negative = inhibition, most hits filed as inhibitors; further: potency means the concentration at half of the fitted maximal effect; on the % scale 0 is the no-effect control and ±100 the full control effect; nearly all actives have a fitted effect of over 55% in size
Target sequence (A8B2U2 whole entry, looked up): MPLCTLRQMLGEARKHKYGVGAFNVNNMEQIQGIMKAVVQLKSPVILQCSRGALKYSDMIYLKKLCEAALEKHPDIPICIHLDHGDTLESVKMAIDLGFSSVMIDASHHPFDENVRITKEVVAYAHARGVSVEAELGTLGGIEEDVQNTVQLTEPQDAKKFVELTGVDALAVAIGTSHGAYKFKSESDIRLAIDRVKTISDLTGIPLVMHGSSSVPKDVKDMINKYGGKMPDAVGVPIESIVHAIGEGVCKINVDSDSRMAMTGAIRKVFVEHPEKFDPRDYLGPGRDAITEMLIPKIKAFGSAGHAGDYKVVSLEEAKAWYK
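Giardia FBPA (40 nM reagent) was preincubated 10 min at RT with compound (up to 57.5 uM final), then substrate plus GAPDH/TPI/NAD/arsenate coupling system with diaphorase/resazurin was added; resorufin fluorescence (525/598 nm) was read after 20 min.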
Pf growth 96h = Primary qHTS for delayed death inhibitors of the malarial parasite plastid, 96 hour incubation | P. falciparum luciferase reporter growth, 96 h | Potency, µM (doses to about 28.7 µM), inactives show top-dose activity change, negative = inhibition, usual class: inhibitors | 320,000 tested, 6.9% active | AID 504834, 2011; further: potency means the concentration at half of the fitted maximal effect; on the % scale 0 is the no-effect control and ±100 the full control effect
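96 h incubation, 37 C, 5% CO2, of luciferase-reporter P. falciparum-infected RBCs (2% hematocrit, 0.05% parasitemia final) with test compounds; endpoint luminescence.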
CHX counter = Cycloheximide Counterscreen for Small Molecule Inhibitors of Shiga Toxin; cell reporter, cycloheximide protein synthesis inhibition counterscreen; max response, %; 300,000 tested, 12% active; AID 2314, 2010; in the data active means max response mostly above about 13%, no sharp cut-off; inactive means mostly below about 14%; further: read at 38.3 µM for the half of the compounds with a filed dose; 0% is about no effect
Shiga toxin inh = A qHTS for Small Molecule Inhibitors of Shiga Toxin; Vero cells, Shiga toxin protein synthesis inhibition reporter; inhibition, % at 38.7 µM; 290,000 tested, 9.2% active; in the data active means inhibition mostly above about 28%, no sharp cut-off; inactive means mostly below about 43%; further: 0% is about no effect
* marks the source's active call; other numbers are inactive results; ? = inconclusive; · = no result given. Shown are actives, neighbours in structure and some others; about 21% of the full set was active somewhere. Unless noted, the call rests on the fitted dose curve; in most records, active means well fitted curve in the direction sought with a large enough effect; inconclusive means small, poorly fitted or top-dose-only effect, or another doubt; inactive means no such curve, though single readings can be large; an effect the other way counts as inactive or inconclusive.

SMILES	NS1 inh	Pf growth 48h	FBPA Giardia inh	Pf growth 96h	CHX counter	Shiga toxin inh
Cc1c(C(=O)NC2CCCCC2C)oc2ccccc12 (centres undefined)	-58%	5%	·	-28%	-3	-15
Cc1cc(Cl)ccc1OCC(=O)Nc1nc(-c2cccnc2)cs1	9%	?	11%	0%	1	12
CCOC(=O)c1sc(NC(=O)c2ccc(OC(C)=O)cc2)nc1C	-1%	36%	1%	?	21*	56*
O=C(Oc1ccc(NC2=NS(=O)(=O)c3ccccc32)cc1)c1cccnc1	·	-12%	9%	-11%	8	-10
CCOc1ccc(Oc2ccccc2NC(=O)CN2C(=O)NC3(CCCC3)C2=O)cc1	·	-13%	·	4%	·	·
CCc1ccccc1NC(=O)Cc1ccc(-n2cccc2)cc1	4%	-9%	4%	-8%	0	-8
COCCn1c(-c2ccco2)nc2nc3ccccc3nc21	-13%	-4%	-8%	-10%	11	26
Cc1ccc(NC(=O)CCc2c(C)nn(-c3ccc(N4CCOCC4)nn3)c2C)cc1C	-14%	-24%	15%	14%	20*	50*
Cc1ccc(NC2c3ncccc3C(=O)N2C2CCCCC2)cc1C (centres undefined)	2%	10µM*	-4%	33%	7	17
CCOC(=O)c1sc(=NC(=O)c2ccc(S(=O)(=O)N(C)c3ccccc3)cc2)n(C)c1C	·	6%	2%	?	13	-21
COc1ccccc1OCC(=O)Nc1cc(S(=O)(=O)N2CCCCC2)ccc1N1CCCCC1	?	5.2µM*	-15%	2.1µM*	1	-2
O=C1c2ccccc2-c2onc3c(Oc4ccccc4)cc(O)c1c23	9%	96%	-24%	·	22*	27
COc1cc(C(=O)Nc2nc3ccccc3[nH]2)cc(OC)c1OC	-17%	?	-6%	9.3µM*	10	19
Cc1cc(OCC(=O)N2CCCC2)ccc1Cl	-5%	123%	2%	-2%	23*	52*
Cc1cc(NC(=O)COC(=O)C2CCN(S(=O)(=O)c3ccccc3)CC2)c([N+](=O)[O-])cc1C	1%	9%	·	20%	-1	-16
CC(=O)C1=C(C)NC(SCC(N)=O)=C(C#N)C1C (centres undefined)	6%	-1%	?	·	-3	-18
CS(=O)(=O)N(CC(=O)N1CCCC1)Cc1ccc(F)cc1	4%	42%	13%	?	-3	-9
CCCC1(C(=O)OC)NC(c2ccc(OC)cc2OC)C2C(=O)N(c3cccc(C(C)=O)c3)C(=O)C21 (centres undefined)	-5%	?	7%	-3%	2	-7
Cc1ccccc1NC(=O)CSc1nnc(Cc2cccn2C)n1-c1ccc(F)cc1	-12%	?	3%	11%	-4	-11
CC(C)(C)OC(=O)C(Cc1ccc(OC(C)(C)C)cc1)NC(=O)CNC(=O)OCc1ccccc1 (centres undefined)	-20%	?	-2%	-1%	-3	-8
O=C(COC(=O)CNC(=O)c1ccccc1)Nc1nc(-c2ccccc2)cs1	2%	69%	0%	-39%	25*	40
COc1ccccc1CNc1nc(-c2ccccc2CN(C)C)nc2ccccc12	·	·	1%	·	·	·
Cc1ccccc1-c1nn2c(-c3ccccc3)nnc2s1	-9%	?	8%	9.3µM*	-4	-16
O=C(c1sc2cccc(Cl)c2c1Cl)N1CCN(CCc2ccccn2)CC1	-25%	5%	·	-4%	1	-5
CCCCNc1nnc(SCC(=O)N2CCN(S(=O)(=O)c3ccc4ccccc4c3)CC2)s1	-1%	·	7%	5.2µM*	12	-7
SMILES	NS1 inh	Pf growth 48h	FBPA Giardia inh	Pf growth 96h	CHX counter	Shiga toxin inh
CCN(CC)C(=O)COc1coc(CN2CCN(c3cccc(Cl)c3)CC2)cc1=O	6%	-12%	·	8.3µM*	-1	-3
COc1ccc(CC(=O)c2ccc(O)cc2O)cc1	-54%	85%	23%	-42%	49*	59*
O=C(Nc1ccccn1)C1CCCN(c2ncnc3c2nc2n3CCCCC2)C1 (centres undefined)	-27%	-25%	5%	4%	7	-3
Cc1cc(C=C2C(=O)c3ccccc3C2=O)c(C)n1C	6%	-18%	-15%	4.7µM*	65*	63*
CCN(CC)C(=O)c1cc(-c2ccccc2OC)on1	-1%	76%	9%	-36%	37*	54*
O=C(CN(C(=O)CCC(=O)Nc1nccs1)c1ccc(F)cc1)NCc1ccc(F)cc1	8%	?	·	-2%	-8	-8
Cc1nn(C)c(Oc2ccccc2)c1CCNC(=O)CCl	2%	?	2%	10µM*	-3	-4
CCCCC(=O)Nc1ccc(NC(=O)C2CC2)cn1	-5%	93%	4%	324%	11	33
Cc1cc(NC(=O)/C=C/c2ccccc2Cl)n(-c2nc3ccccc3[nH]2)n1	5%	?	3%	?	14*	1
Cc1cc(C)c(NC(=O)c2cccs2)c(C)c1NC(=O)c1cccs1	6%	-4%	-6%	36%	5	-14
Cc1sc2nc(SCC(=O)N(C)c3ccccc3)n(C)c(=O)c2c1C	-5%	8.3µM*	·	-3%	-6	-5
O=C(CN1C(=O)C2C3C=CC(C3)C2C1=O)NCCC1=CCCCC1 (centres undefined)	-2%	41%	-1%	-9%	22*	32
CC(=O)OC1CC2C(C)(C)C(=O)C=C[C@]2(C)C2CC[C@@]3(C)C(c4ccoc4)OC(=O)C4O[C@@]43[C@]12C (some centres undefined)	·	·	-3%	·	·	·
CCN(CC)Cc1c(O)ccc2c(=O)c(-c3ccccc3)coc12	14%	54%	3%	-27%	31*	·
CCOC(=O)C1(Cc2ccccc2Cl)CCN(Cc2csc(C(C)=O)c2)CC1	-1%	?	-23%	?	-2	-7
CCN(CC)C(=O)CSc1nc2ccccc2c(=O)n1CC1CCCCC1	-11%	4.1µM*	-7%	?	-4	-4
O=C(/C=C\Nc1cccc(F)c1)c1cccs1	-20%	108%	6%	274%	40*	42*
Cc1n[nH]c(=S)c2nn(-c3ccccc3)c(C)c12	36%	8%	-18%	50%	2	-8
Cc1ccc(N(CC(=O)NC(C)(C)C)C(=O)CNC(=O)c2cccs2)cc1	2%	7.4µM*	4%	6%	0	15
O=C(NC1CCN(C(=O)c2ccccc2Br)CC1)c1ccccc1	1%	-30%	5%	11%	-3	-6
CCCNS(=O)(=O)c1ccc(OCC(=O)Nc2ccccc2F)cc1	-5%	2%	0%	-4%	13	11
CCCCNCC1C(Oc2ccc(Cl)cc2)C(=O)N1c1ccccc1C (centres undefined)	·	15µM*	-16%	-82%	-5	-8
Cc1noc(C)c1C(=O)N1CCC[C@@]2(CCN(Cc3ccc(C#N)cc3)C2)C1	·	·	-8%	·	·	·
O=C(CSc1n[nH]c(-c2ccccc2)n1)Nc1ncc(Br)cc1Br	-10%	7%	0%	2.9µM*	-1	-22
O=C(NCCOc1ccccc1F)C1CCC(=O)N(CCc2cccc(F)c2)C1 (centres undefined)	-25%	?	·	15µM*	2	8

High-throughput results: PubChem BioAssay, National Center for Advancing Translational Sciences (NCATS)
